Source: PubChem
Compounds with a hit are over-represented: about 19% of the library has one in this group of screens.
TDP1 cell noCPT: qHTS for Inhibitors of human tyrosyl-DNA phosphodiesterase 1 (TDP1): qHTS in cells in absence of CPT; AID 686978, 2013; DT40 Tdp1-/- hTDP1 cells, no CPT, ATP luminescence, 48 h; 15% of 420,000 active; Potency, µM (top dose mostly 46.2 µM), without a hit: at the highest dose activity change, negative = growth inhibition, usual class: inhibitors; also: potency is read from the fitted curve at half-maximal effect; % is scaled to controls: 0 for no effect and ±100 for the full control effect; nearly all actives have a fitted effect of over 55% in size
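Readout: luminescence from CellTiter-Glo after 30 min in the dark at RT. Cells: DT40 Tdp1-/- with stable hTDP1, 400/well. Exposure: compounds alone, ≥48 hr, 37 °C.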
TDP1 cell CPT: growth inhibition of DT40 Tdp1-/-;hTDP1 cells with camptothecin (screen for TDP1 inhibitors) | 12% of 420,000 active | chicken DT40 Tdp1-/-;hTDP1 cells + 20 nM CPT, ATP luminescence, 48 h | AID 686979 | Potency, µM (series often up to 46.2 µM), without a hit: at the top dose activity change, negative = growth inhibition, usual class: inhibitors; also: potency is read from the fitted curve at half-maximal effect; % is scaled to controls: 0 for no effect and ±100 for the full control effect; nearly all actives have a fitted effect of over 55% in size
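Cell growth measured by CellTiter-Glo luminescence after a minimum 48 h, 37 C compound exposure with 20 nM CPT in Tdp1-knockout DT40 cells stably expressing hTDP1, seeded 400/well; qHTS titration format.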
TGFb inhibitor: TGF-b pathway inhibition | Potency, µM (highest dose often 46.1 µM), inactives show at the top dose activity, negative = inhibition, usual class: inhibitors | 1.2% of 410,000 active | HepG2 CAGA-GFP TGF-b/SMAD3 reporter, GFP fluorescence, 18 h; TGF-beta stimulated, 500 pg/mL final | AID 588855; also: potency is read from the fitted curve at half-maximal effect; % is scaled to controls: 0 for no effect and ±100 for the full control effect; nearly all actives have a fitted effect of over 65% in size
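Using HEPG2 CAGA-GFP reporter cells at 1000 cells/well, we pinned test compounds, stimulated with recombinant TGF-beta (500 pg/mL final) and measured total well GFP after 18 h.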
HepG2 tox: kills HepG2 cells in TGF-b inhibitor counter-screen; 0.76% of 410,000 active; Potency, µM (titrated, usually from 46.1 µM), inactives show top-dose activity change, negative = cytotoxicity, actives largely listed as cytotoxic; HepG2 CAGA-GFP viability, ATP luminescence, 18 h; also: potency is read from the fitted curve at half-maximal effect
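HepG2 CAGA-GFP cells (1000/well, DMEM with 1% FBS) received compound, then TGF-beta at 500 pg/mL final, and were incubated 18 hours at 37 degrees C. Viability was read by CellTiter-Glo luminescence. Media-only wells were set as complete cell-killing and DMSO as no toxicity.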
S-ASM inh: blocks human secretory acid sphingomyelinase | P17405 | placental ASM, HMU-PC fluorogenic substrate, 60 min | Potency, µM (doses to about 57.5 µM), for inactives: at the top dose activity change, negative = inhibition, hits mostly inhibitors | 0.006% of 340,000 active | AID 504937; also: potency is read from the fitted curve at half-maximal effect
Target sequence (P17405 47-631 limits assumed): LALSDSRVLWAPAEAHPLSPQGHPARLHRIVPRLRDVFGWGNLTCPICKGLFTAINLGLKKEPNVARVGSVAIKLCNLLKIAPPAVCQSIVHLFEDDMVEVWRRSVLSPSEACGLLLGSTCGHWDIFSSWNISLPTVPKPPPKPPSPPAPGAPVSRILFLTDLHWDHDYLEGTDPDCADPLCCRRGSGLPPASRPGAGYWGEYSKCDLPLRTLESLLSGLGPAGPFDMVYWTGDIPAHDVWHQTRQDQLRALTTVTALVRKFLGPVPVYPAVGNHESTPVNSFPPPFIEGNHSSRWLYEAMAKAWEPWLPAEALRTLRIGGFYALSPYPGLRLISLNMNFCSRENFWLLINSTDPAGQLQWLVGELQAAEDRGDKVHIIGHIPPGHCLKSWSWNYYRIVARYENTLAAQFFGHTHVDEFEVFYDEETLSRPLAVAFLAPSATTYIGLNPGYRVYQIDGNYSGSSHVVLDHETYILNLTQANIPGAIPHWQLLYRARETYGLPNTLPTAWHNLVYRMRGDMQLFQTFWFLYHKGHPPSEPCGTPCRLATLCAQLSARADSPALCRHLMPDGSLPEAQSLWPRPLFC
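Human placenta-derived ASM preincubated with compound 10 min at room temperature, then reacted with 9 uM (final) fluorogenic HMU-PC substrate for 60 min at 37 C. Stop solution raises pH to 10; fluorescence read at Ex 386/Em 447 nm.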
IL-1B inflam inh: blocks inflammasome-driven IL-1 beta release | THP-1 LPS/ATP IL-1B secretion, AlphaLISA, 16 h; stronger effect = lower value | activity change, % at 57.5 µM | 4.7% of 360,000 active; in the data active = activity change below about -50%; inconclusive = mostly about -30% to -49%; also: % is scaled to controls: 0 for no effect and ±100 for the full control effect
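THP-1 cells pretreated 1 hr with compounds (up to 57.5 uM final), then stimulated with LPS (250 ng/mL final) plus ATP (1.25 mM final); secreted IL-1B measured by AlphaLISA after 16 hr, decreased signal indicating inhibition.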
An asterisk follows results filed as active; ? = inconclusive; / = no result shown. Unless noted, calls follow the shape of the dose curve; as a rule, active = well fitted curve in the direction sought with a large enough effect; inconclusive = small, poorly fitted or top-dose-only effect, or another doubt; inactive = no such curve, though single readings can be large; an effect the other way counts as inactive or inconclusive.

SMILES	TDP1 cell noCPT	TDP1 cell CPT	TGFb inhibitor	HepG2 tox	S-ASM inh	IL-1B inflam inh
COCCNC(=O)/C(C#N)=C/c1cc(C(C)C)c(OC)cc1C	?	?	23%	-5%	1%	-71*
CC(=O)SC1CC(=O)N(c2ccc(C(C)(C)C)cc2)C1=O (configuration not stated)	8.2µM*	3.3µM*	-1%	-15%	-3%	-4
COc1ccc(OC)c(Nc2ncnc3c2nc2n3CCCC2)c1	?	9.2µM*	-19%	-18%	/	/
Cc1ccc(N=Nc2ccc(O)cc2)c(Br)c1	4%	4%	?	0%	-12%	-86*
CCC/C(O)=C1\C(=O)CC(c2ccccc2)CC1=NCCc1c(C)[nH]c2ccc(C)cc12 (configuration not stated)	?	18µM*	-1%	8%	0%	7
Cc1cc(NC(=O)CN2C(=O)/C(=C/c3ccccc3F)SC2=S)no1	2%	15%	-20%	-10%	-2%	2
O=C(NCc1ccncc1)[C@@H]1CCCN1C(=O)[C@@H]1CCCN1C(=O)c1ccccc1Cl	-12%	?	/	/	/	43
CCOc1ccc(CCNC(=O)CCN2N=C(c3ccc(OC)cc3)CCC2=O)cc1OCC	?	?	?	-24%	/	/
NS(=O)(=O)c1ccc(NC(=O)Nc2ccc(S(N)(=O)=O)cc2)cc1	11%	-1%	30%	18%	-3%	-3
CCN(C(=O)Cn1nc(C)n2c(cc3cc(C)ccc32)c1=O)c1ccccc1	?	?	-5%	-11%	-3%	-51*
Cc1cc(=O)[nH]c(SCC(=O)Nc2cccc(C(F)(F)F)c2)n1	?	?	20%	-12%	-3%	26
CCOC(=O)c1cccc(NC(=O)N[C@@H](C)C(=O)OC)c1	-1%	-5%	10%	-33%	1%	4
CO[C@H]1CN(C)C(=O)c2ccc(NC(=O)C3CCC3)cc2OC[C@H](C)N(CC2CCCCC2)C[C@@H]1C	21µM*	?	/	/	/	15
O=C(Nc1ccc(C(=O)N2CCCC2)cc1)c1ccccc1	?	?	-1%	-47%	6%	-8
O=C(NC1CCCCC1)c1ccc(CSc2nc3cccnc3n2Cc2ccc(F)cc2)cc1	13µM*	?	?	-78%	/	/
ClC1(Cl)CC1CSc1nnc(-c2ccncc2)o1 (configuration not stated)	?	-25%	3%	10%	8%	-14
COc1ccc(CCNCC(O)COc2c(C)cccc2C)cc1OC (configuration not stated)	?	-28%	0%	-22%	-1%	-67*
O=C(Cc1ccc(Cl)cc1Cl)Nc1ccncc1	?	12µM*	?	-20%	-1%	-3
COc1cccc(CC(=O)OCC(=O)NC2CCCC2)c1	?	-12%	0%	8%	4%	3
F[B-](F)(F)COCc1ccccc1Br	-1%	12%	11%	-14%	1%	?
COc1ccc(CCC(=O)NCc2nc3cccnc3n2Cc2ccccc2)cc1	16µM*	?	-6%	-23%	/	/
O=C(/C=C/c1cccc([N+](=O)[O-])c1)Nc1ccccc1N1CCOCC1	?	?	2%	-17%	1%	-12
CC1=C(C)/C(=N\OS(=O)(=O)c2ccccc2)C=CC1=O	0.56µM*	0.56µM*	?	14µM*	-4%	-121*
CC(=O)Oc1ccc(/C=c2\sc3ncnn3c2=O)cc1	?	21µM*	6%	5%	4%	0
Cc1ccc(C)c(NC(=O)CN2C(=O)CCc3ccccc32)c1	0%	-6%	1%	-9%	/	/
SMILES	TDP1 cell noCPT	TDP1 cell CPT	TGFb inhibitor	HepG2 tox	S-ASM inh	IL-1B inflam inh
COc1ccccc1Cc1c(C2CCCCC2)nc2ccc(C)cn12	23µM*	21µM*	16µM*	-51%	/	-17
Oc1ccccc1-c1nc(/C=C/c2ccc(F)cc2)nn1-c1ccccc1	?	?	-9%	-24%	/	/
CCc1nc2ccc(C(=O)N3CCN(c4cc(C)ccc4C)CC3)cc2nc1CC	?	?	?	-9%	-10%	16
CC(C)C[C@H]1COCCS(=O)(=O)N1Cc1cccc(F)c1	?	-17%	6%	-1%	4%	12
COc1ccc(Cc2nc3ccccc3n2CC(=O)N/N=C/c2ccc(C)cc2O)cc1OC	0.65µM*	2.1µM*	?	-35%	121%	27
O=C(CSc1nnc(-c2cccs2)n1-c1cccc(Cl)c1)c1cccc2c1OCCO2	16µM*	?	18%	-8%	-10%	-1
COc1ccc(-c2csc(C(C)(O)c3cccc(F)c3)n2)cn1 (configuration not stated)	23µM*	23µM*	-17%	-14%	/	13
CCOc1ccccc1Nc1sc(C(=O)c2ccccc2)c(N)c1C(=O)Nc1ccccc1	9.2µM*	10µM*	?	-34%	/	/
CCOC(=O)C1=CNS(=O)(=O)NC1c1ccc(C#N)cc1 (configuration not stated)	-2%	-3%	16%	-9%	24%	28
COc1ccc(S(=O)(=O)CCC(=O)N2CCN(c3cccc(Cl)c3)CC2)cc1	10µM*	18µM*	-21%	5%	-2%	-26
CCOC(=O)N=Nc1c(O)n(Cc2ccccc2)c2ccccc12	?	?	6%	-1%	-15%	-2
Cc1cccc(Cn2c(SCc3ccc(C(=O)NC4CCCCC4)cc3)nc3cccnc32)c1	-3%	6%	8%	11%	/	/
O=C1NC[C@H](Cc2ccc(O)cc2)N(C[C@@H]2CCCN2C[C@H](Cc2ccc(O)cc2)N2C[C@H](Cc3ccccc3)N(CC3CCCCC3)C(=O)C2=O)C1=O	-18%	-13%	/	/	/	0
